The list is not random: actives were taken first. Their share in the collection is about 1.4%.
MbtI inh – blocks the Mycobacterium tuberculosis siderophore enzyme MbtI; P9WFX0; purified MbtI enzyme, fluorescence intensity read-out; inhibition, % (no concentration beside the values); actives 0.89% (n = 100,000); AID 493033; in the data active = inhibition mostly above about 56%, no sharp cut-off; inactive = mostly below about 77%
AID504770 – E. coli YBA685 growth inhibition, screen for V. cholerae RctB inhibitors | z-score (concentration not given with the values) | actives 0.27% (n = 130,000) | E. coli YBA685 rctB-dependent plasmid, OD600 growth, 3 h; stronger effect = lower value; in the data active = z-score below about -2, passing the limit was not always enough
MenB inh – Mtb MenB enzyme inhibition; MenB enzyme assay, absorbance read-out; inhibition, % (no concentration beside the values); actives 0.43% (n = 100,000); AID 540299; in the data active = inhibition above about 21%, passing the limit was not always enough
Target sequence (P9WNP5 whole entry, looked up): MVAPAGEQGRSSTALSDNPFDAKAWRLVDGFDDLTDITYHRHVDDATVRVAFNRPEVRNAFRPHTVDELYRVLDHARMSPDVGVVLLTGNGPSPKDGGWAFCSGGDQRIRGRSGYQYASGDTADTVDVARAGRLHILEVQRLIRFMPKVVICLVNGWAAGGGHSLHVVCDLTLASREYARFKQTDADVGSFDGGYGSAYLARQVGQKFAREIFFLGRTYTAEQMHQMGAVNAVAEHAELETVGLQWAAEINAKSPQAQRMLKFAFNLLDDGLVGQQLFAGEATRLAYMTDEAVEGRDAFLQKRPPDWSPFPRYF
Polio RdRp inh – poliovirus RNA polymerase inhibition. P03300. poliovirus polymerase elongation, fluorescence polarization; stronger effect = lower value. % elongation, % (compound at 16.7 µg/mL). actives 0.66% (n = 150,000); in the data active = % elongation below about 90%
Hits are given with their value; i = inactive; nt = not tested or not shown.

SMILES	MbtI inh	AID504770	MenB inh	Polio RdRp inh
CSc1cccc(NC(=S)N(C)C)c1	74	i	i	i
O=C(COC(=O)c1ccccc1NCc1ccco1)c1ccc(Cl)cc1	i	i	i	i
CCOc1ccc(NC(=O)CC(=O)Nc2ccc(OCC)cc2)cc1	i	i	i	i
CCOC(=O)c1c(-c2ccco2)csc1NC(=O)Cn1cnc2ccccc2c1=O	i	i	i	i
Cc1ccc(NC(=O)c2c(-n3c(C)cc(C=NO)c3C)sc3c2CCCC3)cc1	i	i	i	i
CCC(=O)NC(c1c(C)[nH]n(-c2ccccc2)c1=O)(C(F)(F)F)C(F)(F)F	nt	-3.25	i	i
O=C(Oc1ccc2c(c1)OCO2)c1cc2c(s1)CCCC2	i	i	i	i
CC(=O)Nc1c(C(=O)c2ccc(F)cc2)oc2ccccc12	i	i	64	i
O=C(NC1(C(F)(F)F)Oc2ccc(Cl)cc2O1)N1CCCCC1 (centres undefined)	i	nt	nt	nt
CCOC(=O)CC1Sc2ccccc2N=C1SCC(=O)Nc1ccc(Cl)cc1Cl (centres undefined)	95.8	i	i	i
CCOC(=O)c1c(NC(=S)Nn2cnnc2)sc2c1CCCCCC2	89	i	i	i
O=C1CC(n2nnnc2-c2ccccc2)C2COC1O2 (centres undefined)	nt	i	i	i
O=C(Cc1cn2ccsc2n1)N/N=C1\CCCCC1C1CCCCC1 (centres undefined)	i	i	i	i
O=C(/C=C/c1ccco1)N1CCCc2ccccc21	nt	i	nt	nt
CCN(CC)P1(=S)N(c2ccccc2)N=C2C=C(C)c3ccccc3N21 (centres undefined)	i	i	i	68
CCOC(=O)/C(=N\Nc1ccccc1Cl)N(C)C1CCN(C)CC1	i	i	i	i
C=CCN1C(=O)/C(=C/C(=O)OCC)c2ccccc21	nt	i	nt	nt
O=C(/C=C/S(=O)(=O)c1ccc(Br)cc1)c1ccc(F)cc1	nt	i	nt	nt
O=C1CSc2nnc(C3COc4ccccc4O3)n2N1 (centres undefined)	85	i	i	i
CC(=O)c1c(CC(=O)O)[nH]n(-c2nc3ccccc3s2)c1=O	60	i	i	i
CCc1ccc(C=C2C(=O)N(C)C(=S)N(C)C2=O)cc1	99	i	i	i
NC(=S)N1CCCC1	i	i	i	i
COC(=O)c1ccc(C(=O)OC)cc1	nt	i	i	i
COC(=O)/C=C1/OC(c2ccc(Cl)cc2)=CC1=O	100	i	i	i
O=C(CC1Sc2ccccc2NC1=O)OCc1nnc(-c2ccccc2)o1 (centres undefined)	i	i	i	i
SMILES	MbtI inh	AID504770	MenB inh	Polio RdRp inh
O=C(COc1ccc(Cl)cc1Cl)NO	nt	-5.4	nt	nt
O=C1C=CC(=O)N1c1ccccc1C(F)(F)F	98	-2.5	nt	i
O=C1c2ccccc2C(=O)c2c1oc1c3c(ccc21)OCN(CCCN1CCOCC1)C3	i	i	i	86.0
Cc1ccccc1NC(=O)N1CCCC(c2nc(-c3ccc(F)cc3)no2)C1 (centres undefined)	i	i	29	i
Cc1ccc(Nc2nnc(SCc3nc4sc(C(=O)O)c(C)c4c(=O)[nH]3)s2)cc1C	i	i	i	81.0
NS(=O)(=O)c1cccc(S(=O)(=O)c2ccc(Cl)c(Cl)c2)c1	67	i	i	i
CCc1nc(Nc2ccc(F)c(Cl)c2)c2c3c(sc2n1)CCCC3	nt	nt	nt	85
CC(C)CNCCCN1CCOCC1	i	i	36	i
CSc1nc2ccccc2n1CC(=O)c1cc(C)n(C)c1C	i	i	i	i
O=C1c2ccccc2C(=O)N1CCSc1ccccc1	i	i	i	i
CCC(C(=O)N1CCN(c2ccccc2)CC1)n1nc(C)c2sc3ccccc3c2c1=O (centres undefined)	nt	nt	nt	90
O=c1cc(-c2ccccc2)oc2ccccc12	nt	i	nt	nt
COC(=O)c1cc(N2C(=O)C3C4C=CC(C)(O4)C3C2=O)ccc1Cl (centres undefined)	81.2	i	i	i
CCOC(=O)c1[nH]c(C)c(C(=O)OCc2nnc(-c3ccc(Cl)cc3)o2)c1C	i	i	i	i
O=C1CCCC2=C1C1(O)C(=O)c3ccccc3C1(O)O2 (centres undefined)	i	i	i	78.0
COCCCNC(=O)c1cc(-c2cccnc2)nc2ccc(S(=O)(=O)N3CCC(C)CC3)cc12	nt	nt	nt	47
CCN(CC)C(=O)c1sc(NC(=S)N(C)Cc2cn(CC)nc2C)c(C(=O)OC)c1C	i	i	i	i
COC(=O)c1cc2oc(C)cc2n1CC(=O)Cc1ccc(OC)cc1OC	i	i	i	i
CN(C)S(=O)(=O)c1cc(C(=O)NCCc2ccccc2)c(Cl)cc1Cl	nt	i	nt	nt
Cn1c(=S)[nH]c2ccccc21	101	i	i	i
C[N+]1(CC2COC(C3CC=CCC3)O2)CCCC1 (centres undefined)	i	i	i	i
COC(=O)C(C(=O)OC)C(Nc1ccccc1)c1ccccc1 (centres undefined)	nt	i	i	25
CCCn1c(SCc2cc3c(cc2Br)OCCO3)n[nH]c1=O	i	i	i	i
CCCC(=O)Oc1c(Sc2ccccc2)c(C)nn1-c1ccccc1	58	nt	nt	nt
Cc1cc(=O)n(CC(=O)NC(C)C)c2c1c(C)nn2-c1ccccc1	i	i	i	i
SMILES	MbtI inh	AID504770	MenB inh	Polio RdRp inh
CCOc1ccc(NC(=O)c2ccc(-n3cnnc3)cc2)cc1	i	i	i	i
O=C(COC(=O)c1cccnc1Nc1cccc(C(F)(F)F)c1)NCc1ccco1	i	i	i	i
CCOc1ccc(NC2=CC(=O)C=CC2=O)cc1	98.2	i	nt	i
CC(=O)n1c2ccccc2c2nc(N)sc21	i	i	i	81
O=c1oc(-c2cc3ccccc3s2)ns1	nt	i	i	85.0
O=C(Nc1ccccc1)Nc1ccc2snnc2c1	i	-2.6	i	i
O=C(NC1CCN(Cc2ccccc2)CC1)c1ccc(Cn2c(=O)c3ccccc3n(Cc3ccccc3)c2=O)cc1	nt	nt	nt	73.0
N#Cc1c(N2CCCC2)nc(N)c2c(N)nc(N3CCCC3)cc12	i	i	i	74
CCCC(C)C1C(C#N)=C(N)Oc2cc(N)ccc21 (centres undefined)	i	i	i	i
Cc1n[nH]c(C)c1SCC(=O)O	i	i	i	i
CN(C)Cc1nc2ccccc2c(=O)n1CC#N	i	i	i	i
O=C(c1cc(Cl)sc1Cl)N1CCc2ccccc21	nt	i	nt	nt
CC(C)CCNC(=O)Nc1cn(C)c(=O)c2ccccc12	i	i	i	i
O=C1NC(=S)NC(=O)C1C1CCCCC1	i	i	i	i
Clc1ccccc1C1=NC2=S(O1)OC(c1ccccc1Cl)=N2	80.5	i	i	i
